Test system: DIPGX29 (H3.3 K27M diffuse intrinsic pontine glioma line)
Assay: growth inhibition (% activity, log2 RLU normalised to DMSO / staurosporine); higher = more growth inhibition
Details: 33 µM
How it was run: (§1)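 Approved drugs were tested in triplicate at a single final concentration of about 33 μM for 7 days at 37 °C, 5% CO2, on pHGG cell lines and H9-derived neural stem cells. Readout was CellTiter-Glo luminescence, log2-transformed and scaled per plate to % activity between solvent and positive control wells. The median over replicates gives the growth-inhibition value.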

Compound | growth inhibition
Oc1ccc(/C=C/c2cc(O)cc(O)c2)cc1 | 2.03%
CN1C2CCCC1CC(NC(=O)c1nn(C)c3ccccc13)C2 (stereo not drawn) | 1.3%
CC(C)(C)c1nc(-c2cccc(NS(=O)(=O)c3c(F)cccc3F)c2F)c(-c2ccnc(N)n2)s1 | 0.794%
CC(C)OC(=O)C(C)(C)Oc1ccc(C(=O)c2ccc(Cl)cc2)cc1 | 3.79%
CC1CCc2cc(F)cc3c(=O)c(C(=O)O)cn1c23 (stereo not drawn) | -0.61%
CC(=O)NC[C@H]1CN(c2ccc(N3CCOCC3)c(F)c2)C(=O)O1 | 0.341%
O=C(O)c1ccccc1 | -1.57%
Cc1ccnc2c1NC(=O)c1cccnc1N2C1CC1 | 0.291%
Nc1nc2ccc(OC(F)(F)F)cc2s1 | 2.99%
CCOC(=O)c1ncn2c1CN(C)C(=O)c1cc(F)ccc1-2 | 1.51%
Nc1nccs1 | -0.162%
Cn1ccnc1S | -2.03%
N#C[C@@H]1C[C@@H]2C[C@@H]2N1C(=O)[C@@H](N)C12CC3CC(CC(O)(C3)C1)C2 | 2.2%
CC(C)CC(N)=O | 0.179%
COc1ccccc1OCC(O)COC(N)=O (stereo not drawn) | -0.505%
CCCc1cc(=O)[nH]c(=S)[nH]1 | -0.542%
CC1(C)O[C@@H]2C[C@H]3[C@@H]4CCC5=CC(=O)C=C[C@]5(C)[C@@]4(F)[C@@H](O)C[C@]3(C)[C@]2(C(=O)CO)O1 | 1.92%
CN(C)CCOC(c1ccccc1)c1ccccc1 | -3.3%
CCOC(=O)c1c(CSc2ccccc2)n(C)c2cc(Br)c(O)c(CN(C)C)c12 | 0.0747%
CS(=O)(=O)c1ccc(C2=C(c3ccccc3)C(=O)OC2)cc1 | -1.33%

Compound | growth inhibition
Fc1ccc([C@@H]2CCNC[C@H]2COc2ccc3c(c2)OCO3)cc1 | 1.88%
NC(=O)c1ncn([C@@H]2O[C@H](CO)[C@@H](O)[C@H]2O)c1O | 0.0608%
COc1cc2c(cc1O)CC[C@@H]1[C@@H]2CC[C@]2(C)[C@@H](O)CC[C@@H]12 | 9.48%
COc1ccccc1OCC(O)CO (stereo not drawn) | -3.06%
CC(=O)O[C@H]1C(=O)[C@@]2(C)[C@H]([C@H](OC(=O)c3ccccc3)[C@]3(O)C[C@H](OC(=O)[C@H](O)[C@@H](NC(=O)c4ccccc4)c4ccccc4)C(C)=C1C3(C)C)[C@]1(OC(C)=O)CO[C@@H]1C[C@@H]2O | 9.71%
CC1CNc2c(cccc2S(=O)(=O)N[C@@H](CCCNC(=N)N)C(=O)N2CC[C@@H](C)C[C@@H]2C(=O)O)C1 (stereo partly drawn) | 0.0741%
N[C@@H]1CN(c2c(F)cc3c(=O)c(C(=O)O)cn([C@@H]4C[C@@H]4F)c3c2Cl)CC12CC2 | 1.84%
C=Cc1c(C)c2cc3nc(cc4[nH]c(cc5nc(cc1[nH]2)C(C)=C5CCC(=O)O)c(CCC(=O)OC)c4C)C1(C)C3=CC=C(C(=O)OC)C1C(=O)OC (stereo not drawn) | 0.0791%
CN1CCN(CCCN2c3ccccc3Sc3ccc(C(F)(F)F)cc32)CC1 | 14.9%
CC(c1cc2ccccc2s1)N(O)C(N)=O (stereo not drawn) | 0.492%
CN1CCN(c2cc3c(cc2F)c(=O)c(C(=O)O)cn3-c2ccc(F)cc2)CC1 | 0.274%
CC1(C)S[C@@H]2[C@H](NC(=O)[C@H](NC(=O)N3CCNC3=O)c3ccccc3)C(=O)N2[C@H]1C(=O)O | -0.235%
Cc1cccn2c(=O)c(-c3nnn[nH]3)cnc12 | 0.15%
CC(C)(C(=O)O)c1ccc(C(O)CCCN2CCC(C(O)(c3ccccc3)c3ccccc3)CC2)cc1 (stereo not drawn) | -0.186%
CCOC(=O)CC(=O)N1CCSC1COc1ccccc1OC (stereo not drawn) | 2.29%
Cc1cnc(NC(=O)C2=C(O)c3ccccc3S(=O)(=O)N2C)s1 | -1.57%
CC(C)(S)[C@@H](N)C(=O)O | 0.657%
CCCCNC(=O)NS(=O)(=O)c1ccc(C)cc1 | -0.968%
CCN1CCN(C(=O)NC(C(=O)NC2C(=O)N3C(C(=O)O)=C(CSc4nnnn4C)CSC23)c2ccc(O)cc2)C(=O)C1=O (stereo not drawn) | -4.55%

Test system: DIPGX37 (H3.3 K27M diffuse intrinsic pontine glioma line)
Assay: as above
Details: 33 µM
How it was run: as §1

Compound | growth inhibition
Oc1ccc(/C=C/c2cc(O)cc(O)c2)cc1 | -0.532%
CN1C2CCCC1CC(NC(=O)c1nn(C)c3ccccc13)C2 (stereo not drawn) | -1.75%
CC(C)(C)c1nc(-c2cccc(NS(=O)(=O)c3c(F)cccc3F)c2F)c(-c2ccnc(N)n2)s1 | 4.39%
CC(C)OC(=O)C(C)(C)Oc1ccc(C(=O)c2ccc(Cl)cc2)cc1 | 2.12%
CC1CCc2cc(F)cc3c(=O)c(C(=O)O)cn1c23 (stereo not drawn) | 1.22%
CC(=O)NC[C@H]1CN(c2ccc(N3CCOCC3)c(F)c2)C(=O)O1 | -2.02%
O=C(O)c1ccccc1 | 1.08%
Cc1ccnc2c1NC(=O)c1cccnc1N2C1CC1 | 2.43%
Nc1nc2ccc(OC(F)(F)F)cc2s1 | 4.46%
CCOC(=O)c1ncn2c1CN(C)C(=O)c1cc(F)ccc1-2 | 1.71%
Nc1nccs1 | 1.62%
Cn1ccnc1S | -0.808%
N#C[C@@H]1C[C@@H]2C[C@@H]2N1C(=O)[C@@H](N)C12CC3CC(CC(O)(C3)C1)C2 | 1.41%
CC(C)CC(N)=O | 0.749%
COc1ccccc1OCC(O)COC(N)=O (stereo not drawn) | 1.65%
CCCc1cc(=O)[nH]c(=S)[nH]1 | 1.03%
CC1(C)O[C@@H]2C[C@H]3[C@@H]4CCC5=CC(=O)C=C[C@]5(C)[C@@]4(F)[C@@H](O)C[C@]3(C)[C@]2(C(=O)CO)O1 | 0.771%
CN(C)CCOC(c1ccccc1)c1ccccc1 | -0.629%
CCOC(=O)c1c(CSc2ccccc2)n(C)c2cc(Br)c(O)c(CN(C)C)c12 | -1.13%
CS(=O)(=O)c1ccc(C2=C(c3ccccc3)C(=O)OC2)cc1 | -0.751%

Compound | growth inhibition
Fc1ccc([C@@H]2CCNC[C@H]2COc2ccc3c(c2)OCO3)cc1 | 0.828%
NC(=O)c1ncn([C@@H]2O[C@H](CO)[C@@H](O)[C@H]2O)c1O | 0.272%
COc1cc2c(cc1O)CC[C@@H]1[C@@H]2CC[C@]2(C)[C@@H](O)CC[C@@H]12 | 1.66%
COc1ccccc1OCC(O)CO (stereo not drawn) | -1.42%
CC(=O)O[C@H]1C(=O)[C@@]2(C)[C@H]([C@H](OC(=O)c3ccccc3)[C@]3(O)C[C@H](OC(=O)[C@H](O)[C@@H](NC(=O)c4ccccc4)c4ccccc4)C(C)=C1C3(C)C)[C@]1(OC(C)=O)CO[C@@H]1C[C@@H]2O | 8.37%
CC1CNc2c(cccc2S(=O)(=O)N[C@@H](CCCNC(=N)N)C(=O)N2CC[C@@H](C)C[C@@H]2C(=O)O)C1 (stereo partly drawn) | 1.59%
N[C@@H]1CN(c2c(F)cc3c(=O)c(C(=O)O)cn([C@@H]4C[C@@H]4F)c3c2Cl)CC12CC2 | 4.34%
C=Cc1c(C)c2cc3nc(cc4[nH]c(cc5nc(cc1[nH]2)C(C)=C5CCC(=O)O)c(CCC(=O)OC)c4C)C1(C)C3=CC=C(C(=O)OC)C1C(=O)OC (stereo not drawn) | -1.21%
CN1CCN(CCCN2c3ccccc3Sc3ccc(C(F)(F)F)cc32)CC1 | 0.958%
CC(c1cc2ccccc2s1)N(O)C(N)=O (stereo not drawn) | -0.829%
CN1CCN(c2cc3c(cc2F)c(=O)c(C(=O)O)cn3-c2ccc(F)cc2)CC1 | 1.39%
CC1(C)S[C@@H]2[C@H](NC(=O)[C@H](NC(=O)N3CCNC3=O)c3ccccc3)C(=O)N2[C@H]1C(=O)O | 0.459%
Cc1cccn2c(=O)c(-c3nnn[nH]3)cnc12 | -1.28%
CC(C)(C(=O)O)c1ccc(C(O)CCCN2CCC(C(O)(c3ccccc3)c3ccccc3)CC2)cc1 (stereo not drawn) | -1.1%
CCOC(=O)CC(=O)N1CCSC1COc1ccccc1OC (stereo not drawn) | 3.41%
Cc1cnc(NC(=O)C2=C(O)c3ccccc3S(=O)(=O)N2C)s1 | 2.24%
CC(C)(S)[C@@H](N)C(=O)O | -0.325%
CCCCNC(=O)NS(=O)(=O)c1ccc(C)cc1 | 2.64%
CCN1CCN(C(=O)NC(C(=O)NC2C(=O)N3C(C(=O)O)=C(CSc4nnnn4C)CSC23)c2ccc(O)cc2)C(=O)C1=O (stereo not drawn) | 0.256%
